High-throughput results as filed in PubChem.
This is a sample that favours compounds with a hit; in the whole collection about 21% have one here.
TDP1 cell noCPT = qHTS for Inhibitors of human tyrosyl-DNA phosphodiesterase 1 (TDP1): qHTS in cells in absence of CPT; Potency, µM (highest dose often 46.2 µM), hits mostly inhibitors; DT40 Tdp1-/- hTDP1 cells, no CPT, ATP luminescence, 48 h; 420,000 compounds, 15% hits; also: nearly all actives have a fitted effect of over 55% in size
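Seeded 400 DT40-hTDP1 cells/well (vehicle DMSO, no 20 nM CPT); pinned compounds; ≥48 hr at 37 °C; CellTiter-Glo luminescence as viability measure.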
IL-1B inflam inh = inhibitors of inflammasome signaling (IL-1 beta secretion); activity change, % at 57.5 µM; 360,000 compounds, 4.7% hits; THP-1 LPS/ATP IL-1B secretion, AlphaLISA, 16 h; hits give low values; in the data active = activity change below about -50%; inconclusive = mostly about -30% to -49%
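THP-1 cells pretreated 1 hr with compounds (up to 57.5 uM final), then stimulated with LPS (250 ng/mL final) plus ATP (1.25 mM final); secreted IL-1B measured by AlphaLISA after 16 hr, decreased signal indicating inhibition.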
ClpP mod = qHTS Assay for Activators of ClpP. Potency, µM (titrated, usually from 57.5 µM). purified B. subtilis ClpP, FRET peptide cleavage, 20 min. ATP-dependent Clp protease proteolytic subunit (Bacillus subtilis (strain 168)), P80244. AID 651965, 2013. 340,000 compounds, 1.9% hits; active = well fitted falling curve with a large enough effect; inconclusive = small, poorly fitted or top-dose-only effect; inactive = no such curve, though single readings can be large or run the other way; also: the source files actives as falling curves though it sought activators and does not explain the sign; nearly all actives have a fitted effect of over 65% in size
Target sequence (P80244 whole entry, looked up): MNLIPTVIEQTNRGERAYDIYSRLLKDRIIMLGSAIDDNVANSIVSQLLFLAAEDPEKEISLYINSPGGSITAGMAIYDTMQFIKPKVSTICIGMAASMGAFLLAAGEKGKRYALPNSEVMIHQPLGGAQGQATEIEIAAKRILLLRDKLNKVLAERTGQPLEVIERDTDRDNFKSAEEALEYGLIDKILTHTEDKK
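Purified B. subtilis ClpP, 10 microg/mL final in Tris/HCl pH8 with KCl, BSA, glycerol and Tween-20, cleaved an Abz/nitrotyrosine-quenched decapeptide. Fluorescence (ex 320, em 430) was read at 0 and 20 min at room temperature. Delta was normalized to 5.8 microM ADEP and DMSO/no-enzyme controls.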
D3 ag = agonists of human D3 dopamine receptor; P35462; D3R DiscoveRx beta-arrestin cells, luminescence, 90 min; max activation, %; 410,000 compounds, 0.58% hits; AID 652048; in the data active = max activation above about 30%
Target sequence (P35462 whole entry, looked up): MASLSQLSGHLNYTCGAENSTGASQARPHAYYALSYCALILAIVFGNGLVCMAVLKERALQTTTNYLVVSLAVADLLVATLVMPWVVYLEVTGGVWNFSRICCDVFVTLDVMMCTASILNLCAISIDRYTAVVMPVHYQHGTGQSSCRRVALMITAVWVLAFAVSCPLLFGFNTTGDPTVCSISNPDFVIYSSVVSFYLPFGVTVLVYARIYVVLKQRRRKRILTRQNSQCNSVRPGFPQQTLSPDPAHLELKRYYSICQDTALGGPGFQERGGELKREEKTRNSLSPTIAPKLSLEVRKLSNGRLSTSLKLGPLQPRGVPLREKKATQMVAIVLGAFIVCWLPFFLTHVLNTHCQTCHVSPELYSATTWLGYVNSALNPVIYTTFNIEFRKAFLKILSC
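Agonist mode: compounds and dopamine controls were applied to plated cells for 90 min at 37 degrees C after an overnight attachment at 1500 cells/well. Luminescent read-out followed 30 - 60 minutes at room temperature with DiscoveRx detection reagent.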
TDP1 cell CPT = DT40-hTDP1 cell growth loss with CPT | chicken DT40 Tdp1-/-;hTDP1 cells + 20 nM CPT, ATP luminescence, 48 h | Potency, µM (titrated, usually from 46.2 µM), actives largely listed as inhibitors | 420,000 compounds, 12% hits; also: nearly all actives have a fitted effect of over 55% in size
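Cell growth measured by CellTiter-Glo luminescence after a minimum 48 h, 37 C compound exposure with 20 nM CPT in Tdp1-knockout DT40 cells stably expressing hTDP1, seeded 400/well; qHTS titration format.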
D3 antag = antagonists of human D3 dopamine receptor; D3R cells, DiscoveRx beta-arrestin luminescence, antagonist mode; hits give low values; max response, negative = inhibition, %; 360,000 compounds, 2.5% hits; AID 652054; in the data active = max response below about -50%; inconclusive = no clear call, values can overlap the other calls
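Cells expressing the human receptor were seeded at 1500 cells/well, incubated overnight at 37 degrees C in 5% CO2, then exposed to library compounds with dopamine controls for 90 minutes at 37 degrees C before luminescent detection.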
Large screens that a line does not name were inactive. Unless noted, calls follow the shape of the dose curve; as a rule, active = well fitted inhibition curve with a large enough effect; inconclusive = small, poorly fitted or top-dose-only effect; inactive = flat fitted curve, though single readings scatter.

Cc1ccc(-c2nc(=S)c3c(n2Cc2ccco2)CC(C)(C)OC3)cc1	TDP1 cell noCPT 23µM, TDP1 cell CPT 16µM
Cc1ccc2c(=O)n3c(nc2c1)C(Cc1ccc(O)cc1)NC(=O)c1cccnc1-3 (centres undefined)	TDP1 cell noCPT inconclusive
Cc1occc1C(=O)Nc1sccc1C(N)=O	IL-1B inflam inh inconclusive
CCOC(=O)c1ccc(NC(=S)NCc2ccccc2)cc1	TDP1 cell noCPT inconclusive
O=c1c(Cl)c(Cl)cnn1Cc1nnc(-c2ccccc2Br)o1	TDP1 cell noCPT 1.8µM, IL-1B inflam inh -96, TDP1 cell CPT 4.1µM, D3 antag -81 (no result: ClpP mod)
CC1CCN(Cc2c(C(=O)N/N=C/c3ccc(C(C)(C)C)cc3)nnn2-c2nonc2N)CC1	TDP1 cell noCPT 13µM, TDP1 cell CPT 13µM
Cc1oc(-c2ccc(Cl)cc2)nc1CN1CCCC(C(=O)NCCCN2CCOCC2)C1 (centres undefined)	TDP1 cell noCPT 23µM
COc1ccc(C(CNC(=O)COc2ccc(F)cc2Br)N2CCCC2)cc1 (centres undefined)	TDP1 cell noCPT inconclusive, IL-1B inflam inh -54, TDP1 cell CPT inconclusive (no result: ClpP mod)
CCN(CC(=O)Nc1ccc(OC)cc1)C(=O)c1ccc(N2C(=O)CCC2=O)cc1	none
O=C(COC(=O)c1ccc(F)cc1F)NC1CC1	none (no result: ClpP mod)
NC(=O)CC(NC(=O)c1ccccc1)c1ccc(N2CCN(c3ccccn3)CC2)c([N+](=O)[O-])c1 (centres undefined)	TDP1 cell noCPT 21µM, TDP1 cell CPT 21µM
Cc1cccc(NC(=O)c2cccc3c2-c2ccccc2C3=O)n1	TDP1 cell noCPT 16µM, TDP1 cell CPT inconclusive (no result: ClpP mod)
O=C(Nc1ccc(Br)cn1)c1cccc2c1-c1ccccc1C2=O	TDP1 cell noCPT 3.3µM, TDP1 cell CPT 4.1µM
CCN(CC(=O)NCCc1ccc(F)cc1)Cc1nc2ccccc2c(=O)[nH]1	TDP1 cell CPT inconclusive
COc1ccc(OC)c(N=c2oc3cc(O)ccc3cc2C(N)=O)c1	TDP1 cell noCPT inconclusive, ClpP mod 28.2µM, TDP1 cell CPT 14.6µM, D3 antag inconclusive
OCCC1CN(Cc2cccn2-c2ncccn2)CCN1CCc1ccccc1 (centres undefined)	none (no result: ClpP mod)
O=C(Cn1c(=O)oc2ccccc21)Nc1ccc(Cl)cc1Cl	none
COc1ccc(OCc2nc3c4c(ncn3n2)-c2ccccc2CC42CCCC2)cc1	TDP1 cell noCPT inconclusive, ClpP mod 28µM, TDP1 cell CPT inconclusive
[O-][N+]1=c2ccc(Nc3ccccc3)cc2=NC12CCCCC2	TDP1 cell noCPT 4.1µM, IL-1B inflam inh -98, TDP1 cell CPT 3.7µM, D3 antag inconclusive
C[C@@H]1CN([C@H](C)CO)C(=O)Cc2cc(NS(=O)(=O)c3ccc(Cl)cc3)ccc2O[C@H]1CN(C)Cc1ccc(C(F)(F)F)cc1	TDP1 cell noCPT inconclusive, IL-1B inflam inh inconclusive, D3 ag 37, TDP1 cell CPT inconclusive
COc1ccc(C(=O)COC(=O)c2ccc(Cl)nc2)c(OC)c1	none
CCOc1ccc(N(C(=O)Cn2nnc3ccccc32)C(C(=O)NCc2ccccc2)c2ccc(OC)cc2)cc1 (centres undefined)	none (no result: IL-1B inflam inh, D3 antag)
CSc1ccc(CN2CCN(Cc3ccccc3)C(CCO)C2)cc1 (centres undefined)	TDP1 cell noCPT inconclusive, D3 antag inconclusive (no result: ClpP mod)
CC(C)Cn1c(N)c(C(=O)CSc2ncn[nH]2)c(=O)n(C)c1=O	TDP1 cell noCPT inconclusive (no result: ClpP mod)
CCOc1ccccc1NC(=O)CN1Cc2ccccc2C1=O	none (no result: IL-1B inflam inh, D3 antag)
CCS(=O)(=O)NCc1ccc2c(c1)cc(C)n2C	none
Cc1cn2c(=O)c(C(=O)N3CCN(c4ccccc4Cl)CC3)cnc2s1	none
CC1CCN(c2nc3ccc(C(=O)NCc4ccccc4Cl)cc3s2)CC1	TDP1 cell noCPT 21µM, TDP1 cell CPT inconclusive (no result: IL-1B inflam inh, D3 antag)
COc1ccc(-c2csc(N3CCN(C(=O)c4ccco4)CC3)n2)cc1	TDP1 cell noCPT inconclusive, IL-1B inflam inh inconclusive, TDP1 cell CPT inconclusive
CSc1cccc(CN2CCN(Cc3ccccc3)C(CCO)C2)c1 (centres undefined)	D3 antag -54
COc1cc(C(=O)Nc2ccc3c(c2)CCN3C(C)=O)cc(OC)c1OC	TDP1 cell noCPT 2.1µM, TDP1 cell CPT inconclusive, D3 antag inconclusive (no result: ClpP mod)
CCC/C(=N\NC(=O)c1ccco1)c1ccc(Cl)s1	IL-1B inflam inh inconclusive
NCCCNCCCCNC(=O)C(O)NC(=O)CCCCCCN=C(N)N (centres undefined)	TDP1 cell noCPT 1.19µM, TDP1 cell CPT 1.19µM (no result: IL-1B inflam inh, ClpP mod, D3 antag)
Cc1cccc(C)c1NC(=O)C(NC(=O)c1ccccn1)c1ccccc1[N+](=O)[O-] (centres undefined)	TDP1 cell noCPT inconclusive
CCOC(=O)CNC(=O)N1CCCC(N(C)CCc2ccccc2)C1 (centres undefined)	none (no result: ClpP mod)
C=C(C1=CCN(S(=O)C(C)(C)C)[C@H]1CCO)c1ccccc1 (some centres undefined)	TDP1 cell noCPT inconclusive, TDP1 cell CPT 13µM
COc1ccc(C=CC(=O)c2ccc(OC)c(OC)c2O)cc1OC	TDP1 cell noCPT inconclusive, IL-1B inflam inh inconclusive, TDP1 cell CPT inconclusive (no result: ClpP mod)
COc1ccc2cc(C(=O)c3ccccc3)c(=O)oc2c1	D3 antag inconclusive
CC(=O)N1CCc2cc(N=NC3=C(O)CC(C)(C)CC3=O)ccc21	none
COc1cc(Nc2ccn3nc(-c4ccccc4Cl)cc3n2)cc(OC)c1OC	TDP1 cell noCPT 21µM, TDP1 cell CPT inconclusive
O=C(C1CCC1)N1CCc2cc(S(=O)(=O)NCC3COc4ccccc4O3)ccc21 (centres undefined)	TDP1 cell CPT inconclusive
C=CCN(c1ccc(C(=O)OC)cc1)S(=O)(=O)c1ccccc1	D3 antag -76
Cc1cccc(NC(=O)Cn2nnc(-c3nc(-c4ccncc4)no3)c2N)c1	TDP1 cell noCPT inconclusive (no result: IL-1B inflam inh, D3 antag)
CCOC(=O)CSc1nc(-c2ccccn2)ncc1OC	TDP1 cell noCPT 4.6µM, TDP1 cell CPT 8.2µM (no result: ClpP mod)
COc1cccc(CN2Cc3cccc4c3[C@H](C=CC4)CC2=O)c1	TDP1 cell noCPT inconclusive, TDP1 cell CPT inconclusive (no result: IL-1B inflam inh, D3 ag, D3 antag)
Cc1nc(NC(=O)CCl)sc1C(=O)N(C)C	TDP1 cell noCPT 15µM, IL-1B inflam inh -81, TDP1 cell CPT 13µM
Cc1c(N2C(=O)/C(=C\C3CC=CCC3)SC2=S)c(=O)n(-c2ccccc2)n1C (centres undefined)	TDP1 cell noCPT inconclusive, IL-1B inflam inh -101, TDP1 cell CPT inconclusive
O=C(NCC(c1ccco1)N1CCCC1)c1ccc(Cl)cc1 (centres undefined)	D3 antag -67
CCN(CC)c1cccc(OCC(=O)N2c3ccccc3CC2C)c1 (centres undefined)	TDP1 cell noCPT 18.4µM, TDP1 cell CPT inconclusive
O=C(O)c1ccccc1OC(=O)C12CC3CC(CC(C3)C1)C2	none (no result: ClpP mod)
